About 1,100 (1.7%) of roughly 63,000 compounds were called active. The entries come from a sample that favours actives as a whole. Entries with a potency or affinity are not part of this list. Unmarked numbers belong to inactive results.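 The calls were made as follows: active = compounds whose percent cytotoxicity in the single-dose primary screen, scaled between solvent and toxic-drug controls, exceeds 50; inactive = the rest.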
Assay: cytotoxicity in KRAS-transformed pancreatic duct cells, primary screen, cell-based, fluorescence, HTS (AID 431);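 also: 0% = DMSO solvent wells and 100% = doxorubicin-treated wells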
Conditions: HPDE-C7K KRASV12 cells, Alamar Blue viability, 48 h; at 10 µM; stronger effect = higher value

| Compound | cytotoxicity |
| --- | --- |
| O=C(Cn1c(=O)oc2cc(S(=O)(=O)NCc3ccccc3)ccc21)NCc1ccco1 | 2.7% |
| CCn1c2ccccc2c2cc(Nc3cc(C)nc4ncnn34)ccc21 | 74.4% (active) |
| COc1ccc(S(=O)(=O)Cc2ccc(C(=O)NCCCN(C)c3ccccc3)o2)cc1 | 2.5% |
| C/C=C/Cn1c(SCc2ccc(C)cc2)nc2c1c(=O)[nH]c(=O)n2C | 57.9% (active) |
| CC1(C)Cc2ccccc2-c2nc(NCCO)n(-c3ccccc3)c(=O)c21 | -9.1% |
| O=C(Nc1nccs1)c1ccc(COc2ccc(F)cc2)o1 | 5% |
| COc1ccc(NC(=O)C2CCCN2C(=O)NCc2ccccc2)c(OC)c1 (centres undefined) | -13.7% |
| Cn1c(N2CCN(c3ccccn3)CC2)nc2c1c(=O)n(Cc1ccc(Cl)cc1)c(=O)n2C | 70% (active) |
| O=C(c1ccc2ccccc2c1)N1CCN(c2ccc(O)cc2)CC1 | 65.9% (active) |
| CCCC(=O)Nc1sc2c(c1C#N)CCCC2 | 1.4% |
| Cc1cc(C)c2c(c1)cc(C)c1nnc(SCC(=O)Nc3cc(C)on3)n12 | 22.6% |
| CCOC(=O)c1ccc(NC(=O)CN2CCN(c3ccccc3)CC2)cc1 | -0.6% |
| COc1ccc(-c2oc3ncn(CCN4CCOCC4)c(=N)c3c2-c2ccc(OC)cc2)cc1 | 17.3% |
| CCOC(=O)c1cnn2c(C)cc(-c3ccc(F)cc3)nc12 | -18.9% |
| Cn1c(=O)[nH]c(=O)c2c1nc(CN1CCN(c3cccc(Cl)c3)CC1)n2CCCc1ccccc1 | 6% |
| CC1Cc2ccccc2N1S(=O)(=O)c1ccc2c(c1)n(C)c(=O)c(=O)n2C (centres undefined) | 2.9% |
| O=C(Nc1ncc(Cc2ccccc2)s1)c1cccs1 | 4.6% |
| CCCn1c(=C(C#N)C#N)s/c(=C2\C=Cc3ccccc3N2CC)c1=O | 6% |
| O=C(NCc1ccco1)c1cc2ccccc2o1 | 7.8% |
| O=C(NCc1ccccn1)c1cn(CCc2ccccc2)nn1 | -5% |
| COc1ccc(NS(=O)(=O)c2cc(C)ccc2NC(=O)c2cc(C)oc2C)cc1 | 69.4% (active) |
| O=C(CN(C1CCCCC1)S(=O)(=O)c1ccc(F)cc1)NC1CC1 | -2.7% |

| Compound | cytotoxicity |
| --- | --- |
| CCOc1ccccc1CN1CCN(S(C)(=O)=O)CC1 | -4.6% |
| COc1cccc(-c2nnc(NC(C)=O)o2)c1 | 9.5% |
| Cc1nnc(SCCn2c(N3CCN(C)CC3)nc3c2c(=O)[nH]c(=O)n3C)s1 | -9.9% |
| Cc1ccc(NC(=O)NC2CCCCC2)cc1Cl | -4% |
| O=C(O)c1cc(S(=O)(=O)N2CCCCCC2)ccc1Cl | -3.9% |
| COCCn1c(SCC(=O)N2CCCCC2)nc2ccccc2c1=O | 4.9% |
| COc1ccccc1C1=NOC(Cn2c(=O)c3c(ncn3C)n(C)c2=O)C1 (centres undefined) | -17.3% |
| CCc1cn([C@H]2C[C@H](O)[C@@H](CO)O2)c(=O)[nH]c1=O | -1.3% |
| CC1(C)CC(=O)C2=C(C1)Oc1ncn(CCCn3ccnc3)c(=N)c1C2c1ccccc1 (centres undefined) | 9.8% |
| CC1CCCCN1S(=O)(=O)c1ccc2c(c1)oc(=O)n2CC(=O)O (centres undefined) | -0.1% |
| CCc1nnc(NC(=O)CSc2nc3c(cc2C#N)CCCC3)s1 | 8.4% |
| O=C(Nc1ccccc1)c1ccc(S(=O)(=O)NCC2CCCO2)cc1 (centres undefined) | -7.8% |
| CCn1c(SCC(=O)c2ccccc2)nnc1-c1cc2cc(Br)ccc2o1 | 8% |
| COc1ccccc1-c1nnc(Nc2nc3c(OC)cccc3s2)o1 | 56.1% (active) |
| COc1ccc(CCn2c(-n3nc(C)cc3C)nc3c2c(=O)[nH]c(=O)n3C)cc1 | 52.6% (active) |
| CCOC(=O)c1sc2nc(-c3ccco3)c3c(c2c1N)CC(C)(C)OC3 | 57.4% (active) |
| COC(=O)c1[nH]c2c(c1C)C(=O)CC(c1ccc(C)cc1)C2 (centres undefined) | -3.1% |
| OCc1ccnc2c(O)cccc12 | 11.7% |
| Nc1c(C(=O)NC2CCCC2)c2nc3ccccc3nc2n1N | 10.7% |
| Cc1ccc(S(=O)(=O)NC(=O)NC(C)(C)C)cc1 | 12.4% |
| CC(=O)C1=C(C)NC(SCC(=O)c2ccc(Cl)c(Cl)c2)=C(C#N)C1c1ccco1 (centres undefined) | 77.4% (active) |
| C/C=C/COC(=O)c1[nH]c2c(c1C)C(=O)CC(c1ccc(N(C)C)cc1)C2 (centres undefined) | 10.6% |

| Compound | cytotoxicity |
| --- | --- |
| COc1ccc(CNc2oc(-c3ccccc3)nc2C#N)cc1 | 3.8% |
| CCOC(=O)Cc1nnc2c(Nc3ccc(C)cc3)nc3nonc3n12 | -14% |
| O=C(NCc1ccc2c(c1)OCO2)c1nnc(Cc2ccc(Cl)cc2)o1 | 1.6% |
| Cc1nn(-c2ccccc2)c(C)c1C(=O)OC/C(O)=C(\C#N)c1nc2ccccc2[nH]1 | 13% |
| Fc1cccc2sc(Nc3nnc(-c4ccco4)o3)nc12 | 29.2% |
| COc1ccc(OC)c(S(=O)(=O)N(C)CC(=O)N2CCN(c3cccc(Cl)c3)CC2)c1 | -14.2% |
| O=C(Nc1ccc2c(c1)OCO2)Nc1ccc(Br)cn1 | 21.3% |
| CCOC(=O)c1sc(NC(=O)CSc2nnnn2-c2ccccc2)nc1C | 9.6% |
| O=C(/C=C/N1CCOCC1)c1coc2ccccc12 | -4.5% |
| O=C(c1ccco1)N1CCN(C(=O)N2c3ccccc3Sc3ccccc32)CC1 | 74.4% (active) |
| Cc1cccc2cc3c(N)c(C(=O)N4CCOCC4)sc3nc12 | 68.7% (active) |
| S=c1[nH]c2ncccc2o1 | 21.2% |
| Cc1ccccc1NC(=O)c1c(F)c(F)c(F)c(F)c1F | -12% |
| O=C(CN1CCN(c2ccccn2)CC1)N1c2ccccc2CCc2ccccc21 | -4.4% |
| N#CCCN(CCC#N)C(=O)c1ccc2c(c1)OCO2 | -3.2% |
| COc1cc(C2C3C(=O)N(c4ccccc4)C(=O)C3ON2c2ccccc2)ccc1O (centres undefined) | 3.7% |
| CCOC(=O)c1ccccc1NC(=O)CN1CCC(n2nnc3cc(F)ccc32)CC1 | 15.3% |
| COc1ccccc1-n1cnc2cc(NC(C)=O)ccc21 | -14.9% |
| CC(C)[C@H](NC(=O)OC(C)(C)C)c1nnc(S(=O)(=O)Cc2c(F)cccc2Cl)o1 | -5.9% |
| c1ccc(C2=Nn3c(nnc3-c3cc(-c4ccccc4)n[nH]3)SC2)cc1 | -6.7% |

From PubChem BioAssay AID431 (Sanford-Burnham Center for Chemical Genomics, 2006)
